PubChem BioAssay (NCATS)
Values joined by “and” are separate entries in the source; they are usually repeats but may differ in a detail not shown here. Equal values may be shown once. Records with an inconclusive call do not appear. A call without a number means that no potency is given here. Active and inactive are the calls of the source. Unless noted, calls come from the whole dose curve; as a rule, active = well fitted curve in the direction sought with a large enough effect; inconclusive = small, poorly fitted or top-dose-only effect, or another doubt; inactive = no such curve, though single readings can be large; an effect the other way counts as inactive or inconclusive.

Experiments:
[1] = biological target: alpha-glucosidase (Oryza sativa, rice) (UniProt Q653V4); assay: Counterscreen for Glucocerebrosidase Inhibitors: qHTS Assay for Rice alpha-Glucosidase at pH 5.0 (AID 997)
Method in brief: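 Endpoint fluorogenic assay at pH 5.0: compounds (0.7 nM to 77 uM) titrated against 4 nM rice enzyme and 400 uM 4-MU-alpha-glucoside for 20 min at room temperature; NaOH/glycine stop, read ex 365/em 440 nm, Hill-fitted AC50.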

[2] = qHTS Assay for Lipid Storage Modulators (AID 1519; calls by dose curve; note: potency is the fitted concentration of half-maximal effect); conditions: Drosophila S3 cells, BODIPY lipid droplet/cell ratio, laser cytometry, cells loaded with oleic acid; for activity change, negative = inhibition: at 57.5 µM (top of the series)
Method in brief: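 Cells seeded at 5,000 per well were treated with compounds over a concentration series and loaded with oleic acid (400 uM, as added). Lipid droplet fluorescence (488 nm excitation, 500-530 nm channel) was read by laser-scanning cytometry and normalized to 20 uM Triacsin C.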

[3] = biological target: DNA repair nuclease/redox regulator APEX1 (Homo sapiens) (UniProt P27695); assay: qHTS Validation Assay for Inhibitors of the Human Apurinic/apyrimidinic Endonuclease 1 (APE1) (AID 1705;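 note: TAMRA fluorescence gain over two minutes as APE1 cuts a quenched THF abasic duplex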)
Sequence of DNA repair nuclease/redox regulator APEX1 (Homo sapiens) (P27695 whole entry, looked up): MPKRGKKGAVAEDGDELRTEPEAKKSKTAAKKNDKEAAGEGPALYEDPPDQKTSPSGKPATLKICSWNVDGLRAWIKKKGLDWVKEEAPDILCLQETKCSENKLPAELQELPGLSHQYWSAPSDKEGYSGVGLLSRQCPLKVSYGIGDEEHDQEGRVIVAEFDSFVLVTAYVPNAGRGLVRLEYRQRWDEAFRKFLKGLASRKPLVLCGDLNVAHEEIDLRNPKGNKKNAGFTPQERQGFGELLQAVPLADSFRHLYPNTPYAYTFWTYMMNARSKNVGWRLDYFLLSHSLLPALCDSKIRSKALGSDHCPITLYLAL
Method in brief: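 Read-out: TAMRA fluorescence (525 nm ex, 598 nm em) from cleavage of a quenched THF abasic-site duplex, 50 nM final; activity taken as intensity change between third and first of three reads 60 s apart.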

[4] = Counterscreen for APE1 Inhibitors: Fluorescent Dye Displacement Validation Assay (AID 1707)
Method in brief: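 Reaction mixture of 250 nM Thiazole Orange and 50 nM double-stranded abasic-site DNA was dispensed, compounds were pin-transferred, and fluorescence was read at endpoint (480 nm ex, 540 nm em). Reduced fluorescence indicated dye displacement by DNA binding.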

[5] = qHTS for differential inhibitors of proliferation of Plasmodium falciparum line 7G8 (AID 1815);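 note: parasite growth measured after three days of incubation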; note: potency is the fitted concentration of half-maximal effect
[6] = qHTS for differential inhibitors of proliferation of Plasmodium falciparum line GB4 (AID 1816); conditions: Potency: Plasmodium falciparum GB4 proliferation inhibition;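 note: parasite growth measured after 72 h incubation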; note: potency is the fitted concentration of half-maximal effect
[7] = qHTS for differential inhibitors of proliferation of Plasmodium falciparum line 3D7 (AID 1876); note: potency is the fitted concentration of half-maximal effect
[8] = qHTS for differential inhibitors of proliferation of Plasmodium falciparum line D10 (AID 1877);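 note: parasites grown with compound for 72 h before DNA staining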; note: potency is the fitted concentration of half-maximal effect
[9] = qHTS for differential inhibitors of proliferation of Plasmodium falciparum line Dd2 (AID 1882); conditions: Potency: Plasmodium falciparum Dd2 proliferation inhibition; note: nearly all actives have a fitted effect of over 65% in size; note: potency is the fitted concentration of half-maximal effect
Method in brief: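 SYBR Green DNA fluorescence (ex 485, em 535 nm) after overnight lysis quantifies parasite growth; compound exposure lasted 72 h at 37 C on infected red cells at 2.5% hematocrit, 0.3% parasitemia (final). Artemisinin 0.29 uM and vehicle wells define normalization.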

[10] = qHTS for differential inhibitors of proliferation of Plasmodium falciparum line W2 (AID 1883); conditions: Potency: Plasmodium falciparum W2 proliferation inhibition;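 note: parasites grown with compound for 72 h before lysis and staining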; note: potency is the fitted concentration of half-maximal effect
[11] = qHTS for differential inhibitors of proliferation of Plasmodium falciparum line HB3 (AID 1886); conditions: Potency: Plasmodium falciparum HB3 proliferation inhibition;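 note: parasites grown with compound for 72 h before SYBR Green readout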; note: potency is the fitted concentration of half-maximal effect
[12] = qHTS Assay for Modulators of Human Peripheral Myelin Protein 22 (PMP22) Expression/Activity (AID 1967; active = well fitted curve in the direction sought with a large enough effect in the signal ratio; the % refers to the signal ratio)
Method in brief: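 Mouse MSC80 Schwann line, Pmp22 promoter–CBG68 reporter, EF-alpha–CBR internal control. 24h compound exposure, 37 °C/5% CO2, DMEM + 10% FBS. Readout: corrected green/red luminescence ratio, normalized to untreated cells; concentration-response curves fitted and classified.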

[13] = biological target: Ferritin light chain (Equus caballus) (UniProt P02791); assay: qHTS Validation Assay for Identification of Novel General Anesthetics (AID 2323)
Sequence of Ferritin light chain (Equus caballus) (P02791 2-175 limits assumed): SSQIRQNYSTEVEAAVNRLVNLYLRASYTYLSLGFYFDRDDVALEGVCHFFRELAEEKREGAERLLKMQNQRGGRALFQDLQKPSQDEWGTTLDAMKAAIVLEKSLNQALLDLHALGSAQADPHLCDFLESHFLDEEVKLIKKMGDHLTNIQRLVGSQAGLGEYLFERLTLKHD
Method in brief: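 10 uM horse-spleen apoferritin + 1-AMA (50% saturated, PBS); cpd pin-transferred, 10 min RT. Ex 380/Em 535 nm endpoint. Activity normalized between free 1-AMA and 1-AMA/apoferritin; 4-parameter Hill fit of concentration-response.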

[14] = biological target: ATP-dependent DNA helicase Q1 (Homo sapiens) (UniProt P46063); assay: qHTS Validation Assay for Inhibitors of RecQ-Like Dna Helicase 1 (RECQ1) (AID 2353)
Sequence of ATP-dependent DNA helicase Q1 (Homo sapiens) (P46063 whole entry, looked up): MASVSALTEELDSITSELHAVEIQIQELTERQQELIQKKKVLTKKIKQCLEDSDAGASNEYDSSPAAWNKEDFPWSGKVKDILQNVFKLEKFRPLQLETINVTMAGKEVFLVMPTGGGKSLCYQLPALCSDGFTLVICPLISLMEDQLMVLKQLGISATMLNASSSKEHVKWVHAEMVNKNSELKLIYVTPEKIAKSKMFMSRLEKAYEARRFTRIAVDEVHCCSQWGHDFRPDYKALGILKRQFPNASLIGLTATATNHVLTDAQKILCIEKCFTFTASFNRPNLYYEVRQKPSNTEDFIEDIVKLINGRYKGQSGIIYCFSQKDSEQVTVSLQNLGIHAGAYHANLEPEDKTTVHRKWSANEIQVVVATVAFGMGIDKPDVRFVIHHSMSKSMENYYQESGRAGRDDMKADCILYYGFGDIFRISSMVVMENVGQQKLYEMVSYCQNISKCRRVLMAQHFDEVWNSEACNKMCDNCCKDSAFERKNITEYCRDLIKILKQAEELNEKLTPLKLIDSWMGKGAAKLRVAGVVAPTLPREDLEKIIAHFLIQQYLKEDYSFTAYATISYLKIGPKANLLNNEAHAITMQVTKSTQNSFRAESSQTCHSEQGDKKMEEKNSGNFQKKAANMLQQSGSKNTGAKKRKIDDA
Method in brief: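 RECQ1T1 50 nM; forked duplex (20 bp + 30-nt ss tails) 200 nM, ATP 2 mM final; pH 8.0, 2 mM MgCl2, 2.5 ug/ml poly(dI-dC); 15 min compound preincubation; discontinuous kinetic read over 2 h at RT.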

[15] = biological target: Endonuclease 4 (Escherichia coli (strain K12)) (UniProt P0A6C1); assay: Counterscreen for APE1 Inhibitors: qHTS Validation Assay for Inhibitors of Endonuclease IV (AID 1708)
Method in brief: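 Enzyme (2 nM) + compound, 15 min RT; add 50 nM TAMRA/BHQ-2 THF-site dsDNA; kinetic read ex525/em598, 3 reads/60 s; activity = read 3 − read 1. Buffer Tris pH 7.5, 50 mM NaCl, 2 mM MgCl2, DTT, Tween-20.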

[16] = biological target: RecQ-like DNA helicase BLM (Homo sapiens) (UniProt P54132); assay: qHTS Validation Assay for Inhibitors of Bloom's syndrome helicase (BLM) (AID 2364)
Sequence of RecQ-like DNA helicase BLM (Homo sapiens) (P54132 whole entry, looked up): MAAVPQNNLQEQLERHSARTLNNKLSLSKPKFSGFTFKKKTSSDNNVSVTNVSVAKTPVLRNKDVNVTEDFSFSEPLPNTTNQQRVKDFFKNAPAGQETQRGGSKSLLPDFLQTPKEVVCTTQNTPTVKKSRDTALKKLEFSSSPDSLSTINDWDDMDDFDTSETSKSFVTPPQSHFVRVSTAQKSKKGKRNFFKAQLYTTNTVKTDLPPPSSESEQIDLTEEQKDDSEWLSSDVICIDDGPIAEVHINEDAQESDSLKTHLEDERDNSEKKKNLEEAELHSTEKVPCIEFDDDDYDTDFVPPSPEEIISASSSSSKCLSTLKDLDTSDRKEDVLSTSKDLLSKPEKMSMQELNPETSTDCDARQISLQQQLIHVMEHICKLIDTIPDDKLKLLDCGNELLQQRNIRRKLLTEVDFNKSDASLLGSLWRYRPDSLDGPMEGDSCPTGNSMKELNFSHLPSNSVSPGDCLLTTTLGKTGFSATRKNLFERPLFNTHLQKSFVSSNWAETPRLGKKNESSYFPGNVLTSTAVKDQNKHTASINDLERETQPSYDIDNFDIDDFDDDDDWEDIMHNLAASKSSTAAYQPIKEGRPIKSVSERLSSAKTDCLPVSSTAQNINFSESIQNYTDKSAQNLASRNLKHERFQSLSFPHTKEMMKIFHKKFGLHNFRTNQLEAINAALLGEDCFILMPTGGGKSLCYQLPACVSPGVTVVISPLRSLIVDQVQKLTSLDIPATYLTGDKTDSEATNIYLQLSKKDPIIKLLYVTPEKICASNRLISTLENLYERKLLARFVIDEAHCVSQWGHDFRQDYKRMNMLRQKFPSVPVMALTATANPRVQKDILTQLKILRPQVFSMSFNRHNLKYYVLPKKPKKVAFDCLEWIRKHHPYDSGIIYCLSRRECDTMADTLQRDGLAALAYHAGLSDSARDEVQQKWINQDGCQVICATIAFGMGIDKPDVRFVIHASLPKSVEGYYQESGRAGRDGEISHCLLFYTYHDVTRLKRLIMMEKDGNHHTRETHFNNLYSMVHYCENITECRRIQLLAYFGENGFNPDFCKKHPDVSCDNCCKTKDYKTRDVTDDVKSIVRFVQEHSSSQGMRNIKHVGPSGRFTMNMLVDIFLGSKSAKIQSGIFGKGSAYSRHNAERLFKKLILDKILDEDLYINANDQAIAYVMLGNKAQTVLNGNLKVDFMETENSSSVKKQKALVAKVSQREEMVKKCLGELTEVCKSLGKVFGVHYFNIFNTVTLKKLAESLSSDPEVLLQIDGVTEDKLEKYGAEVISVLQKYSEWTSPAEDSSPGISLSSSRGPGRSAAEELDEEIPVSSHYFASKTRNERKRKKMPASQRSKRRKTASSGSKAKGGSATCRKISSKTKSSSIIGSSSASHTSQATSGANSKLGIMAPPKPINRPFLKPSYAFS
Method in brief: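 BLM 50 nM in 25 mM Tris-HCl pH 8.0, 5 mM NaCl, 2 mM MgCl2, 1 mM DTT, 0.01% Tween-20, 2.5 ug/ml poly(dI-dC); 15 min cpd preinc, RT. Start: 200 nM forked DNA + 2 mM ATP (final). TAMRA read, 2 reads 2 h apart.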

[17] = measured here: cell count channel max response
[18] = measured here: lipid channel max response

SMILES | outcome [1] | activity change, negative = inhibition [2] | max response [2, 17] | max response [2, 18] | Potency [3] | Potency [4] | Potency [5] | Potency [6] | Potency [7] | Potency [8] | Potency [9] | Potency [10] | Potency [11] | outcome [12] | Potency [13] | Potency [14] | Potency [15] | Potency [16] | Potency [2]
CCCc1c(OCCCOc2ccc(OCC(=O)O)cc2)ccc(C(C)=O)c1O | inactive | 1% (inactive) | 51.1% | 51.4% | inactive | inactive | inactive | inactive | inactive | inactive | inactive | inactive | inactive | inactive | inactive | inactive |  |  | 
O=c1onc2n1-c1cc(Br)ccc1OC2 | inactive | 3.14% (inactive) | 64.2% | 68.1% | inactive | inactive | inactive | inactive | inactive | inactive | inactive |  | inactive |  | inactive | inactive | inactive |  | 
COc1ccc2c(c1)c(CC(=O)O)c(C)n2Cc1ccc(Cl)cc1 | inactive | -1.87% (inactive) | -35.2% | -34.3% | inactive | inactive | 14.1 µM (active) | 10 µM (active) | 11.2 µM (active) | 14.1 µM (active) | inactive | 8.91 µM (active) | 14.1 µM (active) |  | inactive |  | inactive | inactive | 
Cc1cccc(C(=O)NCN2CCN(c3ccccc3C#N)CC2)c1 | inactive | 0.112% (inactive) | -23.9% | -22.6% | inactive | inactive | inactive |  | inactive | inactive | inactive |  | inactive |  | inactive | inactive | inactive |  | 
O=[N+]([O-])c1cccc2cn[nH]c12 | inactive | 13.6% (inactive) | 18.6% | 36.8% | inactive | inactive | inactive | inactive | inactive | inactive | inactive | inactive | inactive | inactive |  | inactive |  |  | 
N[C@H](C(=O)O)c1cc(O)cc(O)c1 | inactive | 10.3% (inactive) and 1.43% (inactive) and 0.261% (inactive) | 7.08% and 3.62% and -19% | 19.7% and 15.4% and -15.9% | inactive | inactive | inactive | inactive | inactive | inactive | inactive | inactive | inactive | inactive | inactive | inactive | inactive |  | 
Oc1ccc(Cn2cc[nH]c2=S)cc1 | inactive | -3.19% (inactive) | -28.3% | -29.9% | inactive | inactive | inactive | inactive | inactive | inactive | inactive | inactive | inactive | inactive | inactive |  | inactive |  | 
CN1CCc2cc(Cl)c(O)cc2[C@@H](c2ccccc2)C1 |  | 0.829% (inactive) | 25.8% | 26.8% |  |  |  |  |  |  |  |  |  |  |  |  |  |  | 
N[C@@H](CCCC(=O)O)C(=O)O |  | 0.27% (inactive) | -26.7% | -26.8% | inactive | inactive | inactive | inactive | inactive | inactive |  | inactive | inactive | inactive | inactive | inactive | inactive |  | 
Cc1nc(N=Nc2ccc(S(=O)(=O)O)cc2S(=O)(=O)O)c(COP(=O)(O)O)c(C=O)c1O | inactive | 0.0773% (inactive) and 2.25% (inactive) | -1.61% and 6.03% | -3.14% and 17.5% | inactive | inactive | inactive | inactive | inactive | inactive | inactive | inactive | inactive | inactive | inactive | inactive | inactive | inactive | 
N[C@@H](Cc1c[nH]c2ccccc12)C(=O)O | inactive | 1.05% (inactive) | 61.2% | 63.3% | inactive | inactive | 11.2 µM (active) |  |  |  | inactive |  |  |  | inactive |  | inactive |  | 
CN(C)S(=O)(=O)c1ccc2c(c1)/C(=C/c1cc3c([nH]1)CCCC3)C(=O)N2 | inactive |  | 59.5% | -52.8% | inactive | inactive | 4.47 µM (active) | 5.01 µM (active) | 3.55 µM (active) | 3.55 µM (active) | 7.08 µM (active) | 3.55 µM (active) | 3.98 µM (active) |  |  | inactive | inactive |  | 28.2 µM (active)
CCC1(O)CC2CN(CCc3c([nH]c4ccccc34)[C@@](C(=O)OC)(c3cc4c(cc3OC)N(C=O)C3[C@]45CCN4CC=C[C@@](CC)([C@@H](OC(C)=O)[C@]3(O)C(=O)OC)[C@H]45)C2)C1 (stereo partly drawn) |  | 2.35% (inactive) | -1.21% | 2.17% | inactive | inactive | 0.794 µM (active) |  | 0.0631 µM (active) | 0.224 µM (active) | 0.1 µM (active) | 0.0501 µM (active) | 1.78 µM (active) |  | inactive |  |  |  | 
Cn1c(=O)[nH]c2ncn(C)c2c1=O | inactive | 0.383% (inactive) | 10.7% | 12.8% |  | inactive | inactive | inactive | inactive |  | inactive | inactive | 12.6 µM (active) |  | inactive |  |  |  | 
CC(=O)N[C@@H](Cc1c[nH]c2ccccc12)C(=O)OCc1cc(C(F)(F)F)cc(C(F)(F)F)c1 | inactive | -1.99% (inactive) | -16.3% | -17.3% |  |  |  | inactive | inactive | inactive | inactive | inactive | inactive | inactive |  | inactive |  |  | 
CC[C@@H]1Cc2cc(O)ccc2C2=C1c1ccc(O)cc1C[C@H]2CC | inactive | -3.04% (inactive) | -26.2% | -25.3% |  |  | 5.62 µM (active) | 4.47 µM (active) | 11.2 µM (active) | 11.2 µM (active) |  | 4.47 µM (active) | 11.2 µM (active) |  | inactive |  | inactive |  | 
